Bioassay records as filed in PubChem.
Imprint erasure: qHTS Assay for Compounds that Induce Erasure of Genomic Imprints. mouse ES Peg3-LacZ reporter, beta-gal luminescence, 40 h. Potency, µM (titrated, usually from 60.7 µM), inactives show at the top dose activity change, positive = activation, most hits filed as activators. 110,000 compounds, 0.02% hits
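Gelatin-coated wells received 300 freshly trypsinized female ES cells with a Peg3LacZ-Neo reporter on the maternal allele, then incubated 40 hours at 37C. BetaGlo was added for 5 minutes at room temperature before a single luminescence read.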
p53ts 32C kill: qHTS Screen for Compounds that Selectively Target Cancer Cells with p53 Mutations: Cytotoxicity of p53ts Cells at the Permissive Temperature; H1299-p53A138V at 32C, ATP luminescence viability, 24 h; Potency, µM (top dose mostly 46.1 µM), for the others: at the highest dose activity change, negative = cytotoxicity, most hits filed as cytotoxic; 130,000 compounds, 0.93% hits;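 also: 0% = DMSO and -100% = full killing by reference compound; nearly all actives have a fitted effect of over 55% in size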
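H1299-p53 A138V cells (temperature-sensitive p53) exposed 24 h to up to 46 uM compound at 32C, where p53 is wild-type in conformation. Viability read as ATP luminescence and normalised to DMSO and 100 uM tamoxifen. AC50 fitted with the Hill equation.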
p53ts 39C kill: qHTS Screen for Compounds that Selectively Target Cancer Cells with p53 Mutations: Cytotoxicity of p53ts Cells at the Nonpermissive Temperature. 130,000 compounds, 1.5% hits. AID 902, 2007. H1299-p53A138V viability at 39C, ATP luminescence, 24 h. Potency, µM (series often up to 46.1 µM), without a hit: at the highest dose activity change, negative = cell killing, actives largely listed as cytotoxic; also: % is scaled to controls: 0 for no effect and ±100 for the full control effect; nearly all actives have a fitted effect of over 55% in size
IkB signaling: IkB Signaling | ABC-DLBCL IkBa-CBG/CBR dual luciferase ratio, 4 h; response scale: scaled: untreated 0%, proteasome inhibitor 100% | Potency, µM (top dose mostly 57.1 µM), for inactives: top-dose IkBa stabilization activation | 110,000 compounds, 0.04% hits | AID 445, 2006; active = well fitted curve in the direction sought with a large enough effect in the signal ratio, not every such curve was filed as active; inconclusive = small, poorly fitted or top-dose-only effect, or a change in a side signal; the % refers to the signal ratio;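 also: the direction sought is a rising ratio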
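In this assay, an IκBα–CBG68 fusion accumulates when IKK-driven degradation is blocked; native CBR normalizes for cell number. OCI-Ly3 cells were treated 4 h with compound and doxycycline, then green and red light read after Chroma-Glo addition.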
An asterisk follows results filed as active; ? = inconclusive; . = no result shown; ! = repeats disagree; [ ] = dose if it differs, or a comment. Rows were chosen to be rich in hits. Some 1.7% of all compounds tested hit in one or more screens of this group. Unless noted, calls follow the shape of the dose curve; as a rule, active = well fitted curve in the direction sought with a large enough effect; inconclusive = small, poorly fitted or top-dose-only effect, or another doubt; inactive = no such curve, though single readings can be large; an effect the other way counts as inactive or inconclusive. Potency is read from the fitted curve at half-maximal effect.

SMILES	Imprint erasure	p53ts 32C kill	p53ts 39C kill	IkB signaling
CCOC(=O)c1ccc(N=c2sc(C(=O)OC)cc(=O)n2CCCN2CCOCC2)cc1	-31%	18%	105%	?
Cc1ccc(-c2nc3nc4ccccc4nc3n2Cc2ccco2)cc1	4%	13µM*	13µM*	?
CC1CCCN(CCCNC(=O)c2ccc3c(c2)N(Cc2ccc(Cl)cc2)C(=O)c2ccccc2S3(=O)=O)C1 (centres undefined)	-12%[10.9 µM]	?	10µM*	?
CN(C)c1ccc(-c2nc(NCCc3cnc[nH]3)c3ccccc3n2)cc1	-25%	5µM*	5µM*	-8%[11.4 µM]
Cc1nc2ncnn2c(N2CCN(C(c3ccccc3)c3ccccc3)CC2)c1C	-41%	?	20µM*	?
Cc1ccc(/C=C/C(=O)Nc2ccc3nc(N4CCC(C)CC4)cc(C)c3c2)cc1	-15%[10.9 µM]	-9%	-28%	?
COc1cccc(NC(=O)Cn2c(SCC(=O)N3CCOCC3)nc3ccccc32)c1	-6%	-13%	0%	0%
CCCCN(CC)CCCNC(=O)c1ccc2c(c1)N(Cc1ccc(C)cc1)C(=O)c1ccccc1S2	-9%[10.9 µM]	?	13µM*	0%
Clc1ccc(-c2nnc(-c3ccc(Br)o3)o2)c(Cl)c1	-33%	-20%	-29%	-3%
CCc1ccc(C2=CC(c3c(F)cccc3Cl)n3c(nc4ccccc43)N2)cc1 (centres undefined)	-16%[10.9 µM]	?	?	7%
COc1ccccc1-c1nc(NCCc2cnc[nH]2)c2ccccc2n1	?	1%	-10%	-6%[11.4 µM]
CC(=O)N1CCc2cc(NC(=O)c3ccc(C)cc3)ccc21	-9%	6.3µM*	10µM*	-2%
CCSc1nnc(-c2ccc(Cl)cc2Cl)o1	-21%	-27%	-18%	-1%
Nc1cccc(-c2cn3ccsc3n2)c1	-45%[10.9 µM]	?	25µM*	3%
CC(C)(C)c1ccc(Cn2nnc3c(=O)[nH]c(C4CCN(C(=O)Cc5cccs5)CC4)nc32)cc1	-21%	?	16µM*	?
CC(=O)Nc1ccc(-c2cn3ccsc3n2)cc1	-48%	10µM*	?	7%
O=C1c2ccccc2-c2cc([N+](=O)[O-])c([N+](=O)[O-])cc21	-40%[10.9 µM]	-21%[9.22 µM]	36%[9.22 µM]	4µM*
CCCCNC(=O)c1c(C)oc2ncn(CC(C)C)c(=O)c12	-1%[10.9 µM]	8%	-3%	0%
CCN(CC)CCCNC(=O)c1ccc2c(c1)N(Cc1c(F)cccc1Cl)C(=O)c1ccccc1S2	-8%[10.9 µM]	-8%	13µM*	?
CC1CCC2C(=O)OC(CN=[N+]=[N-])CN2C1c1ccc(Br)cc1 (centres undefined)	.	-1%[9.22 µM]	-2%[9.22 µM]	.
Cc1ccc(CNc2nc(-c3ccco3)nn2C(=O)c2ccccc2[N+](=O)[O-])cc1	-21%[10.9 µM]	?	10µM*	-1%
CCN(CC)CCCNC(=O)c1nn(C)c2c1CSc1ccccc1-2	8%[10.9 µM]	?	20µM*	?
O=C(Nc1nnc(N2CCCC2)s1)Nc1cc(F)ccc1F	-14%[10.9 µM]	-3%	-7%	0%
CC1=CC(=O)c2ccccc2C1=O	-8%	25µM*	?	?
NC(=O)CCCCC(N)=O	3%	-12%[1.84 µM]	-3%	1%
SMILES	Imprint erasure	p53ts 32C kill	p53ts 39C kill	IkB signaling
CCc1ccc2nc(N3CCC(C(=O)O)CC3)sc2c1	-10%[10.9 µM]	6.3µM*	6.3µM*	?
O=C(Nc1ccc(-c2cn3ccsc3n2)cc1)C1CCCC1	-45%	5µM*	2.5µM*	0%
CC(C)c1ccc(OC(=O)c2cc(-c3ccc4c(c3)OCCO4)on2)cc1	-19%[10.9 µM]	13µM*	20µM*	0%
O=C(N/N=C\c1ccc2c(c1)CCC2)c1ccccc1O	-4%[10.9 µM]	?	-25%[9.22 µM]	?
COc1ccccc1CC(=O)NCc1ccc2c(c1)OCO2	-10%	3%	-12%	8%
Cc1ccc(-n2ncc(C(=O)NCCN3CCC(Cc4ccccc4)CC3)c2C2CCN(C(=O)OC(C)(C)C)CC2)cc1	-24%[10.9 µM]	?	7.9µM*	?
O=C(O)c1cccc(NC(=O)c2cccc(S(=O)(=O)N3CCCCC3)c2)c1	3%	-30%	-1%	-1%
Cc1ccc2scc(N3CCCCC3)c(=O)c2c1	-7%[10.9 µM]	13µM*	16µM*	31%
Cn1c(=O)c2c(nc(NC3CCCCC3)n2Cc2ccccc2)n(C)c1=O	-19%	5µM*	26%	?
Nc1ncn([C@@H]2O[C@@H](CO)[C@@H](O)[C@H]2O)c(=O)n1	.	.	.	-11%
Cc1ccc(-c2nc3cc(C)ccc3o2)cc1	-31%	10µM*	?	?
COc1ccc(NC2=Nc3ccccc3CC2)cc1	-84%	-12%	-22%	?
CCOc1ccc(-n2nc3ccc(NC(=O)c4ccc(-c5cccc(Cl)c5)o4)cc3n2)cc1	-35%[10.9 µM]	?	7.9µM*	?
C=C(C)Cn1c(SCC)nc2ccccc2c1=O	2%	-3%	-3%	-1%
O=C(CCN1C(=O)c2ccccc2C1=O)Nc1ccc(-c2cn3ccsc3n2)cc1	-52%	-15%	?	-1%
Cc1ccnc(N(C(=O)c2cccs2)C(=O)c2cccs2)c1	-89%	?	13µM*	1%
Cn1cccc1-c1cc2n(n1)CCC(=O)N2CCCC(=O)NCc1ccc(F)cc1	-10%[10.9 µM]	-1%	2%	?
CC1CCN(C(=O)CSc2c3c(nc4ccc(Cl)cc24)CCCC3)CC1	-8%[10.9 µM]	?	?	?
Cc1cc(C)cc(OC(=O)c2cc(-c3ccc4c(c3)OCCO4)on2)c1	-19%[10.9 µM]	?	13µM*	2%
CCCS(=O)(=O)c1ncc(Cl)c(C(=O)N2CCN(c3ccc(OC)cc3)CC2)n1	-37%[10.9 µM]	?	13µM*	?
CC(C)N(CCC(=O)c1ccc2ccccc2c1)Cc1ccccc1	-34%	20µM*	32µM*	?
COc1ccccc1-c1noc(-c2ccncc2)n1	-81%	?	?	5%
Cn1nc(-c2ccc(OCC(=O)Nc3ccc(Cl)cc3)cc2)c2ccccc2c1=O	-19%[10.9 µM]	?	?	21%
CCc1cccc(C)c1NC(=O)Cn1nc(C)n2cccc2c1=O	-8%[10.9 µM]	-4%	13µM*	?
Cc1ccc(Cc2cn3cc(-c4ccc(F)cc4)nc3s2)cc1	-14%[10.9 µM]	?	7.9µM*	2%
CCn1c(=O)c(C(=O)Nc2ccc(C(C)=O)cc2)nc2ccccc21	2%[10.9 µM]	10µM*	13µM*	2%
NNC(=O)CS(=O)(=O)Nc1ncccn1	-10%[10.9 µM]	4%[9.22 µM]	-4%[9.22 µM]	0%[11.4 µM]
Cc1ccc(C)c(S(=O)(=O)c2nnn3c2nc(Nc2ccc(F)c(Cl)c2)c2sccc23)c1	-20%[10.9 µM]	13%	2%	?
CCCCOc1ccccc1C1CC(=O)Nc2cc(C)c(C)cc21 (centres undefined)	-14%[10.9 µM]	-16%	10µM*	0%
